Assay results as given in PubChem BioAssay AID1159580 (chemical genetic matrix, 2015).
Several values for one entry are separate records, joined by “and”; a condition that tells them apart may be missing. Equal values may be shown once. Among all 5,500 compounds or so, about 2,000 (36%) were called active. About 18% were inconclusive and are not listed. Cut-off read from the data, not from the text of the source: active = normalized growth mostly below about 0.91 (no sharp cut-off); inconclusive = no clear call, values can overlap the other calls; inactive = mostly above about 0.92. The list shows a part of the results.

Experiment: chemical genetic growth profiling, strain panel (AID 1159580);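 note: tested at 20 µM; growth read once vehicle control cultures reached saturation at 30 °C; 1 = growth at the plate median or of vehicle wells; lower values mean less growth of the strain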
Conditions: S. cerevisiae deletion strains, growth OD

Measured: normalized growth

COC(=O)CCC(C)[C@H]1CCC2C3C(C[C@H](O)[C@@]21C)[C@@]1(C)CC[C@@H](O)C[C@H]1C[C@H]3O (some centres undefined)
inactive: locus YAL013W, strain DEP1, active compounds read low 1.03 | locus YAL021C, strain ccr4, active compounds read low 1.01 | locus YAL026C, strain drs2, active compounds read low 0.997 | locus YAL030W, strain snc1, active compounds read low 1.01 | locus YBL061C, strain skt5, active compounds read low 1.01 | locus YBR009C, strain hhf1, active compounds read low 1 | locus YBR021W, strain FUR4, active compounds read low 0.952 | locus YBR023C, strain chs3, active compounds read low 1 | locus YBR171W, strain sec66, active compounds read low 1.01 | locus YBR229C, strain ROT2, active compounds read low 1.03 | locus YBR279W, strain paf1, active compounds read low 1.01 | locus YCL011C, strain gbp2, active compounds read low 1.02 | locus YCL016C, strain dcc1, active compounds read low 1.02 | locus YCL029C, strain bik1, active compounds read low 1.04 | locus YCL061C, strain MRC1, active compounds read low 1.02 | locus YCL069W, strain vba3, active compounds read low 1 | locus YCR088W, strain abp1, active compounds read low 1.02 | locus YDL005C, strain med2, active compounds read low 0.999 | locus YDL035C, strain GPR1, active compounds read low 1.01 | locus YDL040C, strain nat1, active compounds read low 1.01 | locus YDL074C, strain BRE1, active compounds read low 0.983 | locus YDL101C, strain DUN1, active compounds read low 1.01 | locus YDL185W, strain tfp1, active compounds read low 1.02 | locus YDL192W, strain arf1, active compounds read low 1.02 | locus YDR001C, strain nth1, active compounds read low 1.01 | locus YDR069C, strain doa4, active compounds read low 1 | locus YDR101C, strain arx1, active compounds read low 1.01 | locus YDR137W, strain rgp1, active compounds read low 1.07 | locus YDR150W, strain NUM1, active compounds read low 1.02 | locus YDR159W, strain sac3, active compounds read low 0.994 | locus YDR162C, strain NBP2, active compounds read low 1.02 | locus YDR195W, strain ref2 1 | locus YDR297W, strain sur2, active compounds read low 1.01 | locus YDR318W, strain mcm21, active compounds read low 1.01 | locus YDR334W, strain swr1, active compounds read low 1.01 | locus YDR335W, strain msn5, active compounds read low 1.01 | locus YDR388W, active compounds read low 1.02 | locus YDR392W, strain spt3, active compounds read low 0.965 | locus YDR502C, strain sam2, active compounds read low 1.02 | locus YEL003W, strain gim4, active compounds read low 1.01 | locus YEL037C, strain rad23, active compounds read low 1.01 | locus YEL061C, strain CIN8 (second series), active compounds read low 1.01 | locus YEL061C, strain CIN8, active compounds read low 1 | locus YER015W, strain faa2, active compounds read low 1.02 | locus YER016W, strain bim1, active compounds read low 1.01 | locus YER110C, active compounds read low 1.02 | locus YER111C, strain swi4, active compounds read low 1.01 | locus YER155C, strain BEM2 (second series), active compounds read low 1.02 | locus YER155C, strain BEM2, active compounds read low 1.02 | locus YER167W, strain BCK2, active compounds read low 1 | locus YFR010W, strain ubp6, active compounds read low 0.996 | locus YGL078C, strain dbp3, active compounds read low 1.02 | locus YGL086W, strain mad1, active compounds read low 1.01 | locus YGL167C, strain pmr1, active compounds read low 1.01 | locus YGL173C, strain kem1, active compounds read low 1.01 | locus YGL227W, strain vid30, active compounds read low 1.02 | locus YGL240W, strain doc1, active compounds read low 1.04 | locus YGL248W, strain PDE1, active compounds read low 1.01 | locus YGL253W, strain hxk2, active compounds read low 0.96 | locus YGR078C, strain PAC10, active compounds read low 1 | locus YGR135W, strain pre9, active compounds read low 1 | locus YGR252W, strain gcn5, active compounds read low 0.909 | locus YHR013C, strain ard1, active compounds read low 1.02 | locus YHR027C, strain rpn1, active compounds read low 1 | locus YHR030C, strain SLT2, active compounds read low 1.02 and 1.01 | locus YHR079C, strain IRE1 (second series), active compounds read low 1.03 | locus YHR079C, strain IRE1, active compounds read low 0.984 | locus YHR094C, strain hxt1, active compounds read low 1.06 | locus YHR129C, strain ARP1, active compounds read low 1.01 | locus YHR142W, strain chs7, active compounds read low 0.976 | locus YHR200W, strain rpn10, active compounds read low 1 | locus YIL066C, strain RNR3, active compounds read low 1.01 | locus YIL073C, strain SPO22, active compounds read low 1.07 | locus YIL125W, strain kgd1, active compounds read low 1.03 | locus YIR030C, strain dcg1, active compounds read low 1.03 | locus YJL092W, strain hpr5, active compounds read low 1.01 | locus YJL095W, strain BCK1 (second series), active compounds read low 1.02 | locus YJL095W, strain BCK1, active compounds read low 0.976 and 0.998 | locus YJL115W, strain asf1, active compounds read low 1.01 | locus YJL129C, strain trk1, active compounds read low 1.03 | locus YJL134W, strain LCB3, active compounds read low 1.03 | locus YJL154C, strain vps35, active compounds read low 1.02 | locus YJL164C, strain tpk1, active compounds read low 1.01 | locus YJL166W, strain qcr8, active compounds read low 1.02 | locus YJL168C, strain set2, active compounds read low 1.03 | locus YJL187C, strain SWE1 (second series), active compounds read low 1.02 | locus YJL187C, strain SWE1, active compounds read low 1.01 | locus YJR043C, strain POL32, active compounds read low 0.999 | locus YJR066W, strain TOR1, active compounds read low 0.949
